Test [1] has as its system DLD1. The experiment in a line: cell viability (CellTiter-Glo) relative to plate median (fraction of plate median); higher = more viable cells. The conditions noted are these: 5 µM; treatment time 24 h; reporter: 7TFP. Summed up: (§1)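 Colorectal cancer cell lines stably carrying lentiviral TCF/Wnt firefly luciferase reporters (7TFP or TCF4/Wnt) were plated in 384-well plates and, 24 h later, given library compounds at a final 5 µM for 24 h. Firefly luciferase or CellTiterGlo luminescence was read on parallel plates with a Tecan F500 reader. Each well's signal was normalised to the plate median in webcellHTS2 (additive, without log transformation). Values are the mean of two independent replicates.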
Background: In ATP-based viability assays light output follows the ATP content of the culture.

In the next test the test system is HCT116. The test is described as above. The conditions noted are these: 5 µM; treatment time 24 h; reporter: TCF4/Wnt. The method in brief: as §1
Test [2] relates to SW480. The test is described as above. The following applies: 5 µM; treatment time 24 h; reporter: 7TFP. Summed up:
as §1

The subject of test [3] is DLD1. The experiment in a line: TCF/Wnt firefly luciferase reporter signal relative to plate median (fraction of plate median); higher = higher Wnt reporter signal. The conditions noted are these: 5 µM; treatment time 24 h; reporter: 7TFP. The method in brief:
as §1
Background: Reporter assays use an easily measured gene product as a stand-in for the process of interest.

The test system of test [4] is SW480. The test is described as above. The following applies: 5 µM; treatment time 24 h; reporter: 7TFP. The method in brief:
as §1

± gives the standard deviation of the averaged measurements.

As to `COc1cc(/C=C/C(=O)O)cc(OC)c1OC`, the results for the cell viability with DLD1 [1], in the test with HCT116 and in the test on SW480 [2] were 0.983 ± 0.016, 0.961 ± 0.015 and 0.903 ± 0.056, respectively. Also, the “TCF/Wnt firefly luciferase reporter signal” value in the test on DLD1 [3] was 0.827 ± 0.072; in the test with SW480 [4] it was 0.972 ± 0.0028.

In the case of `CN1CCN(CC(=O)N2c3ccccc3C(=O)Nc3cccnc32)CC1`, the values for the cell viability with DLD1 [1], with HCT116 and with SW480 [2] were 0.944 ± 0.022, 1 ± 0.067 and 0.9405 ± 0.0035, respectively. For the same molecule, the “TCF/Wnt firefly luciferase reporter signal” value is 0.796 ± 0.014 with DLD1 [3] and 0.813 ± 0.0099 in the test with SW480 [4].

With `CC(=O)N[C@@H](Cc1c[nH]c2ccccc12)C(=O)O`, the results for the cell viability with DLD1 [1], in the test with HCT116 and in the test on SW480 [2] were 0.953 ± 0.0014, 0.955 ± 0.093 and 0.985 ± 0.021, respectively. The “TCF/Wnt firefly luciferase reporter signal” value is 0.905 ± 0.1 in the test on DLD1 [3] and 0.961 ± 0.016 with SW480 [4].

On to `CCOC(=O)C1=C(COCCN)NC(C)=C(C(=O)OC)C1c1ccccc1Cl` (stereo not given), for which the cell viability in the test on DLD1 [1] stood at 0.998 ± 0.031; in the test on HCT116 it was 1.01 ± 0.097; with SW480 [2], 1.03 ± 0.083. The “TCF/Wnt firefly luciferase reporter signal” value stood at 1.02 ± 0.11 in the test with DLD1 [3] and 1.04 ± 0.042 with SW480 [4].

With `C=C(C)[C@@H]1CC=C(C(=O)O)CC1`, the cell viability in the test on DLD1 [1] came out at 1.055 ± 0.0071; in the test on HCT116, 1.04 ± 0.11; in the test on SW480 [2] it was 0.995 ± 0.035. Further, the “TCF/Wnt firefly luciferase reporter signal” value with DLD1 [3] was 1.11 ± 0.17; in the test with SW480 [4] it was 1.055 ± 0.0071.

Take `CC(=O)O[C@@H]1C=C[C@]2(C)C(C[C@@H](OC(C)=O)[C@]3(C)C4=CC(=O)O[C@H](c5ccoc5)[C@@]4(C)CCC23)C1(C)C` (stereo not given in full): the cell viability with DLD1 [1] stood at 1.06 ± 0.035; with HCT116 it was 1.08 ± 0.042; in the test on SW480 [2], 1.03 ± 0.014. In addition, the figures for the “TCF/Wnt firefly luciferase reporter signal” value in the test on DLD1 [3] and with SW480 [4] were 1.09 ± 0.021 and 1.12 ± 0.078, respectively.

For `O=C(O)c1nc2cc(Cl)c(Cl)cc2nc1O`, the cell viability in the test with DLD1 [1] is 0.95 ± 0.16; in the test on HCT116 it was 0.957 ± 0.046; in the test on SW480 [2], 1.03 ± 0.028. Further, the “TCF/Wnt firefly luciferase reporter signal” value turned out to be 0.831 ± 0.0014 in the test on DLD1 [3] and 0.951 ± 0.098 in the test on SW480 [4].

As for `N=C(N)c1ccc(OCCCCCOc2ccc(C(=N)N)cc2)cc1`, the cell viability in the test with DLD1 [1] amounted to 0.93 ± 0.21; with HCT116 it was 0.9365 ± 0.0078; with SW480 [2], 1.01 ± 0.014. The entries for the “TCF/Wnt firefly luciferase reporter signal” value in the test on DLD1 [3] and with SW480 [4] were 1.035 ± 0.0071 and 0.795 ± 0.013, respectively.

With `CC(=O)O[C@H]1C(=O)[C@@]2(C)[C@H]([C@H](OC(=O)c3ccccc3)[C@]3(O)C[C@H](OC(=O)[C@H](O)[C@@H](NC(=O)c4ccccc4)c4ccccc4)C(C)=C1C3(C)C)[C@]1(OC(C)=O)CO[C@@H]1C[C@@H]2O`, the cell viability in the test with DLD1 [1] worked out at 0.901 ± 0.03; in the test with HCT116, 0.498 ± 0.016; in the test on SW480 [2], 1.11 ± 0.092. Besides, the “TCF/Wnt firefly luciferase reporter signal” value in the test on DLD1 [3] is 0.792 ± 0.27; in the test on SW480 [4], 0.755 ± 0.23.

As to `C[C@@H]1C[C@H]2[C@@H]3CCC4=CC(=O)C=C[C@]4(C)[C@@]3(F)[C@@H](O)C[C@]2(C)[C@@]1(O)C(=O)CO`, the cell viability with DLD1 [1] worked out at 1.06 ± 0.071; in the test on HCT116, 1.05 ± 0.057; with SW480 [2] it was 0.977 ± 0.016. Moreover, the “TCF/Wnt firefly luciferase reporter signal” value in the test with DLD1 [3] worked out at 1.04 ± 0.082; in the test on SW480 [4] it was 1.05 ± 0.035.

In the case of `Cc1c(C)c2c(c(C)c1O)CCC(C)(COc1ccc(CC3SC(=O)NC3=O)cc1)O2` (stereo not given), the cell viability in the test with DLD1 [1] is 1.05 ± 0.085; in the test with HCT116 it was 1.04 ± 0.071; in the test on SW480 [2], 1.06 ± 0.021. In addition, the “TCF/Wnt firefly luciferase reporter signal” value with DLD1 [3] was determined as 0.942 ± 0.11; with SW480 [4], 1.04 ± 0.021.

For `CC12CCC3C(CC3(C)C)C(C)(CCC1=O)O2` (stereo not given), the cell viability in the test with DLD1 [1] was determined as 0.908 ± 0.033; in the test on HCT116 it was 0.972 ± 0.069; with SW480 [2] it was 0.892 ± 0.016. Besides, the “TCF/Wnt firefly luciferase reporter signal” value was 0.883 ± 0.23 in the test with DLD1 [3] and 0.889 ± 0.13 in the test with SW480 [4].

On to `O=C([O-])[C@H]1/C(=C/CO)O[C@@H]2CC(=O)N21.[Li+]`, for which the cell viability amounted to 1.045 ± 0.0071 in the test with DLD1 [1], 1.04 ± 0.064 in the test on HCT116 and 1.02 ± 0.049 with SW480 [2]. Further, the results for the “TCF/Wnt firefly luciferase reporter signal” value with DLD1 [3] and in the test with SW480 [4] were 1.04 ± 0.092 and 1.125 ± 0.0071, respectively.

With `COc1ccc(-c2coc3cc(O)ccc3c2=O)c(OC)c1`, the cell viability was determined as 0.989 ± 0.016 in the test on DLD1 [1], 1.01 ± 0.067 in the test on HCT116 and 1.04 ± 0.05 in the test with SW480 [2]. Moreover, the “TCF/Wnt firefly luciferase reporter signal” value is 1.035 ± 0.0071 in the test with DLD1 [3] and 1.01 ± 0.064 with SW480 [4].

Consider `COc1cc(C2Oc3cc([C@H]4Oc5cc(O)cc(O)c5C(=O)[C@@H]4O)ccc3OC2CO)ccc1O` (stereo not given in full), for which the cell viability was 1.09 ± 0.042 with DLD1 [1], 1.12 ± 0.16 with HCT116 and 1.02 ± 0.014 in the test with SW480 [2]. Also, the “TCF/Wnt firefly luciferase reporter signal” value in the test with DLD1 [3] was 0.993 ± 0.081; in the test with SW480 [4], 0.967 ± 0.2.

The values are drawn from the supplement of paper PMC6522484.
